Data as given in PubChem BioAssay AID1159580 (chemical genetic matrix, 2015).
About 2,000 (36%) of roughly 5,500 compounds were called active. About 18% were inconclusive and are not listed. Cut-off read from the data, not from the text of the source: active = normalized growth mostly below about 0.91 (no sharp cut-off); inconclusive = no clear call, values can overlap the other calls; inactive = mostly above about 0.92. The list shows a part of the results.

Experiment: chemical genetic growth profiling, strain panel (AID 1159580);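 note: tested at 20 µM; growth read once vehicle control cultures reached saturation at 30 °C; 1 = growth at the plate median or of vehicle wells; lower values mean less growth of the strain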
Conditions: growth OD
[1] = S. cerevisiae deletion strains, locus YHR030C, strain SLT2, stronger effect = lower value

Measured: normalized growth

O=C(O)C1=C(CSc2nnnn2CS(=O)(=O)O)CS[C@@H]2C(NC(=O)[C@H](O)c3ccccc3)C(=O)N12 (stereo partly drawn)
inactive: S. cerevisiae deletion strains, locus YAL021C, strain ccr4, stronger effect = lower value 0.955 | S. cerevisiae deletion strains, locus YAL026C, strain drs2, stronger effect = lower value 0.965 | S. cerevisiae deletion strains, locus YAL030W, strain snc1, stronger effect = lower value 0.993 | S. cerevisiae deletion strains, locus YBL061C, strain skt5, stronger effect = lower value 0.989 | S. cerevisiae deletion strains, locus YBR009C, strain hhf1, stronger effect = lower value 0.993 | S. cerevisiae deletion strains, locus YBR023C, strain chs3, stronger effect = lower value 0.988 | S. cerevisiae deletion strains, locus YBR171W, strain sec66, stronger effect = lower value 0.978 | S. cerevisiae deletion strains, locus YBR231C, strain swc5, stronger effect = lower value 0.987 | S. cerevisiae deletion strains, locus YBR279W, strain paf1, stronger effect = lower value 0.99 | S. cerevisiae deletion strains, locus YCL011C, strain gbp2, stronger effect = lower value 0.963 | S. cerevisiae deletion strains, locus YCL016C, strain dcc1, stronger effect = lower value 0.987 | S. cerevisiae deletion strains, locus YCL061C, strain MRC1, stronger effect = lower value 0.971 | S. cerevisiae deletion strains, locus YCL069W, strain vba3, stronger effect = lower value 0.978 | S. cerevisiae deletion strains, locus YCR088W, strain abp1, stronger effect = lower value 0.968 | S. cerevisiae deletion strains, locus YDL005C, strain med2, stronger effect = lower value 0.98 | S. cerevisiae deletion strains, locus YDL040C, strain nat1, stronger effect = lower value 0.989 | S. cerevisiae deletion strains, locus YDR001C, strain nth1, stronger effect = lower value 0.978 | S. cerevisiae deletion strains, locus YDR069C, strain doa4, stronger effect = lower value 0.982 | S. cerevisiae deletion strains, locus YDR137W, strain rgp1, stronger effect = lower value 0.928 | S. cerevisiae deletion strains, locus YDR159W, strain sac3, stronger effect = lower value 0.966 | S. cerevisiae deletion strains, locus YDR195W, strain ref2 0.971 | S. cerevisiae deletion strains, locus YDR297W, strain sur2, stronger effect = lower value 0.985 | S. cerevisiae deletion strains, locus YDR334W, strain swr1, stronger effect = lower value 0.95 | S. cerevisiae deletion strains, locus YDR335W, strain msn5, stronger effect = lower value 0.963 | S. cerevisiae deletion strains, locus YDR392W, strain spt3, stronger effect = lower value 0.956 | S. cerevisiae deletion strains, locus YEL003W, strain gim4, stronger effect = lower value 0.969 | S. cerevisiae deletion strains, locus YEL037C, strain rad23, stronger effect = lower value 0.963 | S. cerevisiae deletion strains, locus YEL061C, strain CIN8 (second series), stronger effect = lower value 0.972 | S. cerevisiae deletion strains, locus YER015W, strain faa2, stronger effect = lower value 0.986 | S. cerevisiae deletion strains, locus YER016W, strain bim1, stronger effect = lower value 0.978 | S. cerevisiae deletion strains, locus YER111C, strain swi4, stronger effect = lower value 0.981 | S. cerevisiae deletion strains, locus YER155C, strain BEM2 (second series), stronger effect = lower value 0.989 | S. cerevisiae deletion strains, locus YFR010W, strain ubp6, stronger effect = lower value 0.964 | S. cerevisiae deletion strains, locus YGL167C, strain pmr1, stronger effect = lower value 0.987 | S. cerevisiae deletion strains, locus YGL173C, strain kem1, stronger effect = lower value 0.983 | S. cerevisiae deletion strains, locus YGL227W, strain vid30, stronger effect = lower value 0.994 | S. cerevisiae deletion strains, locus YGL240W, strain doc1, stronger effect = lower value 1.01 | S. cerevisiae deletion strains, locus YGL253W, strain hxk2, stronger effect = lower value 0.991 | S. cerevisiae deletion strains, locus YHR013C, strain ard1, stronger effect = lower value 0.963 | S. cerevisiae deletion strains, locus YHR027C, strain rpn1, stronger effect = lower value 0.975 | [1] 1 | S. cerevisiae deletion strains, locus YHR079C, strain IRE1, stronger effect = lower value 1.03 | S. cerevisiae deletion strains, locus YHR142W, strain chs7, stronger effect = lower value 0.948 | S. cerevisiae deletion strains, locus YJL092W, strain hpr5, stronger effect = lower value 0.97 | S. cerevisiae deletion strains, locus YJL095W, strain BCK1 (second series), stronger effect = lower value 0.994 | S. cerevisiae deletion strains, locus YJL095W, strain BCK1, stronger effect = lower value 1.01 | S. cerevisiae deletion strains, locus YJL115W, strain asf1, stronger effect = lower value 0.968 | S. cerevisiae deletion strains, locus YJL129C, strain trk1, stronger effect = lower value 0.961 | S. cerevisiae deletion strains, locus YJL154C, strain vps35, stronger effect = lower value 0.989 | S. cerevisiae deletion strains, locus YJL164C, strain tpk1, stronger effect = lower value 0.982 | S. cerevisiae deletion strains, locus YJL166W, strain qcr8, stronger effect = lower value 0.99 | S. cerevisiae deletion strains, locus YJL187C, strain SWE1, stronger effect = lower value 0.991 | S. cerevisiae deletion strains, locus YJR066W, strain TOR1, stronger effect = lower value 0.945 | S. cerevisiae deletion strains, locus YKL160W, strain elf1, stronger effect = lower value 0.974 | S. cerevisiae deletion strains, locus YKR026C, strain gcn3, stronger effect = lower value 0.972 | S. cerevisiae deletion strains, locus YKR091W, strain srl3, stronger effect = lower value 0.989 | S. cerevisiae deletion strains, locus YLL001W, strain dnm1, stronger effect = lower value 0.965 | S. cerevisiae deletion strains, locus YLL026W, stronger effect = lower value 0.991 | S. cerevisiae deletion strains, locus YLL041C, strain sdh2, stronger effect = lower value 0.982 | S. cerevisiae deletion strains, locus YLR027C, strain aat2, stronger effect = lower value 0.984 | S. cerevisiae deletion strains, locus YLR113W, strain HOG1, stronger effect = lower value 1.04 | S. cerevisiae deletion strains, locus YLR221C, strain rsa3, stronger effect = lower value 0.975 | S. cerevisiae deletion strains, locus YLR258W, strain gsy2, stronger effect = lower value 0.995 | S. cerevisiae deletion strains, locus YLR262C, strain YPT6 (second series), stronger effect = lower value 0.98 | S. cerevisiae deletion strains, locus YLR320W, strain mms22, stronger effect = lower value 0.995 | S. cerevisiae deletion strains, locus YLR342W, strain FKS1, stronger effect = lower value 0.982 | S. cerevisiae deletion strains, locus YLR357W, strain rsc2, stronger effect = lower value 1 | S. cerevisiae deletion strains, locus YLR370C, strain arc18, stronger effect = lower value 0.971 | S. cerevisiae deletion strains, locus YLR384C, strain iki3, stronger effect = lower value 0.987 | S. cerevisiae deletion strains, locus YML120C, strain ndi1, stronger effect = lower value 0.958 | S. cerevisiae deletion strains, locus YMR058W, strain fet3, stronger effect = lower value 0.97 | S. cerevisiae deletion strains, locus YMR125W, strain sto1, stronger effect = lower value 0.993 | S. cerevisiae deletion strains, locus YMR129W, stronger effect = lower value 0.975 | S. cerevisiae deletion strains, locus YMR205C, strain PFK2, stronger effect = lower value 1.01 | S. cerevisiae deletion strains, locus YMR231W, strain pep5, stronger effect = lower value 0.984 | S. cerevisiae deletion strains, locus YNL071W, strain lat1, stronger effect = lower value 0.992 | S. cerevisiae deletion strains, locus YNL183C, strain NPR1, stronger effect = lower value 0.952 | S. cerevisiae deletion strains, locus YNL209W, strain ssb2, stronger effect = lower value 0.982 | S. cerevisiae deletion strains, locus YNL248C, strain rpa49, stronger effect = lower value 0.947 | S. cerevisiae deletion strains, locus YNL322C, strain KRE1 (second series), stronger effect = lower value 0.977 | S. cerevisiae deletion strains, locus YNR049C, strain mso1, stronger effect = lower value 0.983 | S. cerevisiae deletion strains, locus YOR001W, strain rrp6, stronger effect = lower value 0.942 | S. cerevisiae deletion strains, locus YOR070C, strain gyp1, stronger effect = lower value 0.993 | S. cerevisiae deletion strains, locus YOR080W, strain dia2, stronger effect = lower value 0.981 | S. cerevisiae deletion strains, locus YOR083W, strain WHI5, stronger effect = lower value 0.972 | S. cerevisiae deletion strains, locus YOR106W, strain vam3, stronger effect = lower value 0.971 | S. cerevisiae deletion strains, locus YOR231W, strain MKK1, stronger effect = lower value 1.01 | S. cerevisiae deletion strains, locus YOR265W, strain rbl2, stronger effect = lower value 0.991 | S. cerevisiae deletion strains, locus YOR270C, strain vph1, stronger effect = lower value 0.964 | S. cerevisiae deletion strains, locus YOR290C, strain snf2, stronger effect = lower value 0.979 | S. cerevisiae deletion strains, locus YPL051W, strain arl3, stronger effect = lower value 0.998 | S. cerevisiae deletion strains, locus YPL078C, strain atp4, stronger effect = lower value 0.966 | S. cerevisiae deletion strains, locus YPL106C, strain sse1, stronger effect = lower value 0.961 | S. cerevisiae deletion strains, locus YPL240C, strain hsp82, stronger effect = lower value 0.971 | S. cerevisiae deletion strains, locus YPL256C, strain CLN2, stronger effect = lower value 1.04

Cc1c(C)c(C)c(S(=O)(=O)Nc2ccccc2N)c(C)c1C
inactive: S. cerevisiae deletion strains, locus YAL013W, strain DEP1, stronger effect = lower value 1.01 | S. cerevisiae deletion strains, locus YBR229C, strain ROT2, stronger effect = lower value 0.993 | S. cerevisiae deletion strains, locus YDL101C, strain DUN1, stronger effect = lower value 1.04 | S. cerevisiae deletion strains, locus YDR150W, strain NUM1, stronger effect = lower value 1.02 | S. cerevisiae deletion strains, locus YEL061C, strain CIN8, stronger effect = lower value 0.959 | S. cerevisiae deletion strains, locus YGR078C, strain PAC10, stronger effect = lower value 1.01 | [1] 1.01 | S. cerevisiae deletion strains, locus YHR087W, strain rtc3, stronger effect = lower value 0.989 | S. cerevisiae deletion strains, locus YJR043C, strain POL32, stronger effect = lower value 1.03 | S. cerevisiae deletion strains, locus YJR075W, strain HOC1, stronger effect = lower value 1.01 | S. cerevisiae deletion strains, locus YKL190W, strain CNB1, stronger effect = lower value 0.994 | S. cerevisiae deletion strains, locus YLR039C, strain RIC1, stronger effect = lower value 0.988 | S. cerevisiae deletion strains, locus YLR058C, strain SHM2 (second series), stronger effect = lower value 0.975 | S. cerevisiae deletion strains, locus YLR085C, strain ARP6, stronger effect = lower value 0.988 | S. cerevisiae deletion strains, locus YLR262C, strain YPT6, stronger effect = lower value 0.981 | S. cerevisiae deletion strains, locus YML094W, strain GIM5, stronger effect = lower value 1 | S. cerevisiae deletion strains, locus YMR219W, strain ESC1, stronger effect = lower value 0.999 | S. cerevisiae deletion strains, locus YMR263W, strain SAP30, stronger effect = lower value 1.01 | S. cerevisiae deletion strains, locus YNL128W, strain TEP1, stronger effect = lower value 0.978 | S. cerevisiae deletion strains, locus YNL153C, strain GIM3, stronger effect = lower value 1.04 | S. cerevisiae deletion strains, locus YNL298W, strain CLA4 (second series), stronger effect = lower value 0.982 | S. cerevisiae deletion strains, locus YNL322C, strain KRE1, stronger effect = lower value 0.996 | S. cerevisiae deletion strains, locus YNR030W, strain Alg12, stronger effect = lower value 0.966 | S. cerevisiae deletion strains, locus YOL006C, strain TOP1, stronger effect = lower value 1.02 | S. cerevisiae deletion strains, locus YPL055C, strain LGE1, stronger effect = lower value 0.991 | S. cerevisiae deletion strains, locus YPL241C, strain CIN2, stronger effect = lower value 0.974 | S. cerevisiae deletion strains, locus YPR135W, strain CTF4, stronger effect = lower value 1.06 | S. cerevisiae strains, strain wild type, stronger effect = lower value 0.975
